Results on 37 molecules are retold here after the supplement of paper PMC7411640.

Structures can show the parent of a compound that is named as a salt.

The test system of one assay is MDA-MB-468. Nature of the assay: phospho-S6 immunofluorescence (DAPI-normalised), per-plate z-score; higher = higher phospho-S6 signal (less pathway suppression). The settings on record: co-treatment: GDC0941 450 nM; 24 h. The procedure:
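GPCR-targeted compound library (MedChemExpress HY-L006) tested on MDA-MB-468 PTEN-null TNBC cells in 384-well plates at 0.1, 1 or 10 uM, combined with vehicle, GDC0941 450 nM or lapatinib 1 uM, for 24 h. Phospho-S6 (S240/244) immunofluorescence normalised to DAPI and expressed as a per-plate z-score; values are the mean of biological triplicates.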
With `C[C@@](N)(C(=O)O)c1ccc(C(=O)O)cc1` (compound 10 µM), the “phospho-S6 immunofluorescence (z-score)” value was determined as 0.93.

Consider `N=C(N)N/N=C/c1c(Cl)cccc1Cl` [Guanabenz (Acetate)] (compound 10 µM), for which the “phospho-S6 immunofluorescence (z-score)” value was 0.61.

In the case of `Cc1nc(C#Cc2cccnc2)cs1` [MTEP (hydrochloride)] (compound 10 µM), the “phospho-S6 immunofluorescence (z-score)” value was -0.31.

Turning to `CN1[C@@H]2CC[C@H]1C[C@@H](OC(c1ccccc1)c1ccccc1)C2` [Benztropine (mesylate)] (compound 10 µM), the “phospho-S6 immunofluorescence (z-score)” value was determined as 1.67.

For the molecule `CN(C)CC/C=C1/c2ccccc2Sc2ccc(Cl)cc21` [Chlorprothixene] (compound 10 µM), the “phospho-S6 immunofluorescence (z-score)” value came out at 0.1.

On to `COc1nc(C)cnc1NS(=O)(=O)c1cccnc1-c1ccc(-c2nnco2)cc1` [Zibotentan] (compound 10 µM), for which the “phospho-S6 immunofluorescence (z-score)” value is -2.05.

Regarding `OCCN1CCN(CCCN2c3ccccc3Sc3ccc(Cl)cc32)CC1` [Perphenazine] (compound 10 µM), the “phospho-S6 immunofluorescence (z-score)” value is -1.28.

`Cc1ccc(F)cc1C(=O)Nc1ccc(C(=O)N2Cc3cccn3Cc3ccccc32)c(Cl)c1` [Lixivaptan] (compound 10 µM): the “phospho-S6 immunofluorescence (z-score)” value was -2.79.

With `Cn1c(=O)c2c(ncn2CC(=O)O)n(C)c1=O` [Acefylline] (compound 10 µM), the “phospho-S6 immunofluorescence (z-score)” value was 0.4.

`CC(=O)OCC(=O)NCCCOc1cccc(CN2CCCCC2)c1` [Roxatidine (Acetate Hydrochloride)] (compound 10 µM): the “phospho-S6 immunofluorescence (z-score)” value turned out to be 0.24.

Regarding `CC(C)C[C@H](NC(=O)[C@H](CC(C)C)NC(=O)[C@H](Cc1ccccc1)NC(=O)[C@@H](N)CO)C(=O)N[C@@H](CCCN=C(N)N)C(=O)N[C@@H](CC(N)=O)C(=O)O` (compound 10 µM), the “phospho-S6 immunofluorescence (z-score)” value was -1.01.

Regarding `CC(C)(O)c1ccccc1CC[C@@H](SCC1(CC(=O)O)CC1)c1cccc(/C=C/c2ccc3ccc(Cl)cc3n2)c1` [Montelukast (sodium)] (compound 10 µM), the “phospho-S6 immunofluorescence (z-score)” value came to 0.45.

As for `C[C@@H]1C[C@H]2[C@@H]3CCC4=CC(=O)C=C[C@]4(C)[C@@]3(Cl)[C@@H](O)C[C@]2(C)[C@@]1(OC(=O)c1ccco1)C(=O)CCl` [Mometasone furoate] (compound 10 µM), the “phospho-S6 immunofluorescence (z-score)” value was -0.46.

For `CCCSc1nc(N[C@@H]2C[C@H]2c2ccc(F)c(F)c2)c2nnn([C@@H]3C[C@H](OCCO)[C@@H](O)[C@H]3O)c2n1` [Ticagrelor] (compound 10 µM), the “phospho-S6 immunofluorescence (z-score)” value was -1.29.

Regarding `CC(C)c1noc(N2CCC(COc3ccc(-c4ccc(S(C)(=O)=O)cc4)nc3)CC2)n1` (compound 10 µM), the “phospho-S6 immunofluorescence (z-score)” value is -2.9.

For `O=S(=O)(c1ccccc1)c1cnc2c(N3CCNCC3)cccc2c1` (compound 10 µM), the “phospho-S6 immunofluorescence (z-score)” value came out at 0.13.

As for `OCCOCCN1CCN(C(c2ccccc2)c2ccccc2)CC1` [Decloxizine (dihydrochloride)] (compound 10 µM), the “phospho-S6 immunofluorescence (z-score)” value was found to be 0.55.

For `O=C(O[C@H]1CN2CCC1CC2)N1CCc2ccccc2[C@@H]1c1ccccc1` [Solifenacin (Succinate)] (compound 10 µM), the “phospho-S6 immunofluorescence (z-score)” value was determined as 1.65.

In the case of `COc1nc(C)nc(Cl)c1NC1=NCCN1` [Moxonidine] (compound 10 µM), the “phospho-S6 immunofluorescence (z-score)” value amounted to 0.49.

As for `OCCOCCN1CCN(C2=Nc3ccccc3Sc3ccccc32)CC1` [Quetiapine] (compound 10 µM), the “phospho-S6 immunofluorescence (z-score)” value worked out at 0.95.

On to `CN1CCC(=C2c3ccccc3CCc3cccnc32)CC1` [Azatadine (dimaleate)] (compound 10 µM), for which the “phospho-S6 immunofluorescence (z-score)” value worked out at 0.

With `CCN(CC)CC#CCOC(=O)C(O)(c1ccccc1)C1CCCCC1` (configuration not stated) [Oxybutynin] (compound 10 µM), the “phospho-S6 immunofluorescence (z-score)” value was -0.77.

For `COc1cc(/C=C/C(=O)NCCn2c(C(F)(F)F)cc3ccccc32)cc(OC)c1OC` (compound 10 µM), the “phospho-S6 immunofluorescence (z-score)” value is -3.69.

In the case of `O=S(=O)(O)c1cc(O)ccc1O` [Ethamsylate] (compound 10 µM), the “phospho-S6 immunofluorescence (z-score)” value is 0.

As for `CC[N+](CC)(CC)CCOc1cccc(OCC[N+](CC)(CC)CC)c1OCC[N+](CC)(CC)CC` [Gallamine Triethiodide] (compound 10 µM), the “phospho-S6 immunofluorescence (z-score)” value worked out at 0.5.

The same assay, now with this note: co-treatment: lapatinib 1 uM; 24 h.
Consider `CN1CCN(c2cc(-c3ccccc3)nc(N)n2)CC1` (compound 10 µM), for which the “phospho-S6 immunofluorescence (z-score)” value was found to be 0.06.

`CN1CCCC(n2nc(Cc3ccc(Cl)cc3)c3ccccc3c2=O)CC1` (configuration not stated) [Azelastine (hydrochloride)] (compound 10 µM): the “phospho-S6 immunofluorescence (z-score)” value is -0.25.

With `CCN(CC)CC#CCOC(=O)C(O)(c1ccccc1)C1CCCCC1` (configuration not stated) [Oxybutynin (chloride)] (compound 10 µM), the “phospho-S6 immunofluorescence (z-score)” value was determined as 0.51.

For `CCCCCNC(=N)N/N=C/c1c[nH]c2ccc(OC)cc12` [Tegaserod (maleate)] (compound 10 µM), the “phospho-S6 immunofluorescence (z-score)” value was -12.1.

Turning to `Clc1ccc2c(c1)N=C(N1CCNCC1)c1ccccc1N2` [N-Desmethylclozapine] (compound 10 µM), the “phospho-S6 immunofluorescence (z-score)” value was -3.16.

Turning to `c1ccc2c(CC3=NCCN3)cccc2c1` [Naphazoline (hydrochloride)] (compound 10 µM), the “phospho-S6 immunofluorescence (z-score)” value amounted to 0.03.

For the molecule `CC(=O)Nc1cccc2c1c(Sc1ccc(Cl)cc1)c(C)n2CC(=O)O` (compound 10 µM), the “phospho-S6 immunofluorescence (z-score)” value amounted to 0.08.

Regarding `CC(C)(C)NCC(O)COc1cccc2c1CCC(=O)N2` (configuration not stated) [Carteolol (hydrochloride)] (compound 10 µM), the “phospho-S6 immunofluorescence (z-score)” value was found to be 0.45.

On to `CN1CCC(=C2c3ccccc3CCn3c(C=O)cnc32)CC1` [Alcaftadine] (compound 10 µM), for which the “phospho-S6 immunofluorescence (z-score)” value was 1.09.

Consider `CCc1ccc(OCc2ccccc2C(=O)Nc2ccc3nc(C)cc(N)c3c2)cc1` (compound 10 µM), for which the “phospho-S6 immunofluorescence (z-score)” value was -12.

Turning to `CCCC(=O)Nc1ccc(OCC(O)CNC(C)C)c(C(C)=O)c1` (configuration not stated) [Acebutolol (hydrochloride)] (compound 10 µM), the “phospho-S6 immunofluorescence (z-score)” value worked out at 0.15.

Turning to `COc1cccc(CCc2ccccc2OCC(CN(C)C)OC(=O)CCC(=O)O)c1` (configuration not stated) [Sarpogrelate (hydrochloride)] (compound 10 µM), the “phospho-S6 immunofluorescence (z-score)” value was -0.51.

Regarding `C[C@@](N)(C(=O)O)c1ccc(C(=O)O)cc1` (compound 10 µM), the “phospho-S6 immunofluorescence (z-score)” value amounted to 1.

As for `N=C(N)N/N=C/c1c(Cl)cccc1Cl` [Guanabenz (Acetate)] (compound 10 µM), the “phospho-S6 immunofluorescence (z-score)” value is -0.12.

With `Cc1nc(C#Cc2cccnc2)cs1` [MTEP (hydrochloride)] (compound 10 µM), the “phospho-S6 immunofluorescence (z-score)” value was -0.65.

As for `CN1[C@@H]2CC[C@H]1C[C@@H](OC(c1ccccc1)c1ccccc1)C2` [Benztropine (mesylate)] (compound 10 µM), the “phospho-S6 immunofluorescence (z-score)” value was -1.69.

`CN(C)CC/C=C1/c2ccccc2Sc2ccc(Cl)cc21` [Chlorprothixene] (compound 10 µM): the “phospho-S6 immunofluorescence (z-score)” value is -3.66.

`COc1nc(C)cnc1NS(=O)(=O)c1cccnc1-c1ccc(-c2nnco2)cc1` [Zibotentan] (compound 10 µM): the “phospho-S6 immunofluorescence (z-score)” value is -0.19.

For the molecule `OCCN1CCN(CCCN2c3ccccc3Sc3ccc(Cl)cc32)CC1` [Perphenazine] (compound 10 µM), the “phospho-S6 immunofluorescence (z-score)” value is -5.07.

Regarding `Cc1ccc(F)cc1C(=O)Nc1ccc(C(=O)N2Cc3cccn3Cc3ccccc32)c(Cl)c1` [Lixivaptan] (compound 10 µM), the “phospho-S6 immunofluorescence (z-score)” value was -0.79.

With `Cn1c(=O)c2c(ncn2CC(=O)O)n(C)c1=O` [Acefylline] (compound 10 µM), the “phospho-S6 immunofluorescence (z-score)” value was 0.37.

Regarding `CC(=O)OCC(=O)NCCCOc1cccc(CN2CCCCC2)c1` [Roxatidine (Acetate Hydrochloride)] (compound 10 µM), the “phospho-S6 immunofluorescence (z-score)” value came to 0.32.

As to `CC(C)C[C@H](NC(=O)[C@H](CC(C)C)NC(=O)[C@H](Cc1ccccc1)NC(=O)[C@@H](N)CO)C(=O)N[C@@H](CCCN=C(N)N)C(=O)N[C@@H](CC(N)=O)C(=O)O` (compound 10 µM), the “phospho-S6 immunofluorescence (z-score)” value was -0.25.

In the case of `CC(C)(O)c1ccccc1CC[C@@H](SCC1(CC(=O)O)CC1)c1cccc(/C=C/c2ccc3ccc(Cl)cc3n2)c1` [Montelukast (sodium)] (compound 10 µM), the “phospho-S6 immunofluorescence (z-score)” value stood at 0.97.

`C[C@@H]1C[C@H]2[C@@H]3CCC4=CC(=O)C=C[C@]4(C)[C@@]3(Cl)[C@@H](O)C[C@]2(C)[C@@]1(OC(=O)c1ccco1)C(=O)CCl` [Mometasone furoate] (compound 10 µM): the “phospho-S6 immunofluorescence (z-score)” value amounted to 0.3.

Turning to `CCCSc1nc(N[C@@H]2C[C@H]2c2ccc(F)c(F)c2)c2nnn([C@@H]3C[C@H](OCCO)[C@@H](O)[C@H]3O)c2n1` [Ticagrelor] (compound 10 µM), the “phospho-S6 immunofluorescence (z-score)” value was determined as 0.02.

Consider `CC(C)c1noc(N2CCC(COc3ccc(-c4ccc(S(C)(=O)=O)cc4)nc3)CC2)n1` (compound 10 µM), for which the “phospho-S6 immunofluorescence (z-score)” value was -4.91.

On to `O=S(=O)(c1ccccc1)c1cnc2c(N3CCNCC3)cccc2c1` (compound 10 µM), for which the “phospho-S6 immunofluorescence (z-score)” value was -2.25.

Take `OCCOCCN1CCN(C(c2ccccc2)c2ccccc2)CC1` [Decloxizine (dihydrochloride)] (compound 10 µM): the “phospho-S6 immunofluorescence (z-score)” value is -0.6.

For the molecule `O=C(O[C@H]1CN2CCC1CC2)N1CCc2ccccc2[C@@H]1c1ccccc1` [Solifenacin (Succinate)] (compound 10 µM), the “phospho-S6 immunofluorescence (z-score)” value turned out to be 1.13.

Consider `COc1nc(C)nc(Cl)c1NC1=NCCN1` [Moxonidine] (compound 10 µM), for which the “phospho-S6 immunofluorescence (z-score)” value was found to be 0.68.

In the case of `OCCOCCN1CCN(C2=Nc3ccccc3Sc3ccccc32)CC1` [Quetiapine] (compound 10 µM), the “phospho-S6 immunofluorescence (z-score)” value was -0.32.

For `CN1CCC(=C2c3ccccc3CCc3cccnc32)CC1` [Azatadine (dimaleate)] (compound 10 µM), the “phospho-S6 immunofluorescence (z-score)” value amounted to 0.29.

For the molecule `CCN(CC)CC#CCOC(=O)C(O)(c1ccccc1)C1CCCCC1` (configuration not stated) [Oxybutynin] (compound 10 µM), the “phospho-S6 immunofluorescence (z-score)” value was determined as 0.75.

For the molecule `COc1cc(/C=C/C(=O)NCCn2c(C(F)(F)F)cc3ccccc32)cc(OC)c1OC` (compound 10 µM), the “phospho-S6 immunofluorescence (z-score)” value was -6.85.

On to `O=S(=O)(O)c1cc(O)ccc1O` [Ethamsylate] (compound 10 µM), for which the “phospho-S6 immunofluorescence (z-score)” value is -0.05.

For `CC[N+](CC)(CC)CCOc1cccc(OCC[N+](CC)(CC)CC)c1OCC[N+](CC)(CC)CC` [Gallamine Triethiodide] (compound 10 µM), the “phospho-S6 immunofluorescence (z-score)” value was -0.13.
